Compound activity: PubChem BioAssay, National Center for Advancing Translational Sciences (NCATS)
LmPK inh: LmPK (Leishmania mexicana) enzyme inhibition | Q27686 | purified LmPK, Kinase-Glo ATP luminescence, 1 h | Potency, µM (series often up to 57.5 µM), inactives show top-dose activity change, negative = inhibition, usual class: inhibitors | 0.37% of 290,000 active | AID 1721
Target sequence (Q27686 whole entry, looked up): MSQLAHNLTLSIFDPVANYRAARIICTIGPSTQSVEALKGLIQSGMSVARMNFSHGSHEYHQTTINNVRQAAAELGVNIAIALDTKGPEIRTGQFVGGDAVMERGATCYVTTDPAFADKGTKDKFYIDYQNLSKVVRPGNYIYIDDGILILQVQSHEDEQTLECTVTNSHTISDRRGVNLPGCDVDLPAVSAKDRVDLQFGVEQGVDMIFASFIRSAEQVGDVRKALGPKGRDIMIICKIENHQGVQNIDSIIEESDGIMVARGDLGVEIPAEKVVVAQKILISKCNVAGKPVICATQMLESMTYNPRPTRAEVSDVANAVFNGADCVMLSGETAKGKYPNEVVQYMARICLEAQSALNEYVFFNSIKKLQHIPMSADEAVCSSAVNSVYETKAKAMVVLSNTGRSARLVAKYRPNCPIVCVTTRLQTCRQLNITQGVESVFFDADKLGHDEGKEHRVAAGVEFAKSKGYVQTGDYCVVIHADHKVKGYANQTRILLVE
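Kinase-Glo luminescence read after 1 h RT reaction of 0.1 nM LmPK with 0.5 mM PEP and 0.1 mM ADP. Activity scaled between uninhibited and enzyme-free controls.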
Tb PYK inh: blocks Trypanosoma brucei pyruvate kinase | Q57TT1 | TbPYK enzyme, Kinase-Glo Plus ATP luminescence, 45 min | Potency, µM (highest dose often 76.8 µM), inactives show at the highest dose activity, negative = inhibition, actives largely listed as inhibitors | 0.12% of 410,000 active | AID 624173; note: nearly all actives have a fitted effect of over 50% in size
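Luminescence from Kinase-Glo Plus, added after a 45-minute room-temperature reaction, served as the end-point read-out. The enzyme and substrate were preincubated with compound before ADP (130 uM final) initiated turnover. Concentration-effect curves came from normalized qHTS data.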
RE007 growth inh: less growth of the S. pombe RE007 Vpr strain. S. pombe RE007 Vpr strain, BacTiter-Glo ATP luminescence, 24 h. Potency, µM (top dose mostly 92.2 µM), for the others: at the top dose activity change, negative = less growth, usual class: inhibitors. 0.21% of 360,000 active; active = well fitted falling curve with a large enough effect; inconclusive = small, poorly fitted or top-dose-only effect; inactive = no such curve, though single readings can be large or run the other way; note: nearly all actives have a fitted effect of over 50% in size
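Fission yeast RE007 carrying one integrated HIV-1 vpr copy, seeded at OD 0.01 in PMG+AL medium with 23 nL pinned compound. Grown 24 h at 30 degrees; viability read by BacTiter-Glo luminescence after 5 min.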
Sm TGR block: inhibitors of Schistosoma mansoni thioredoxin glutathione reductase; 3% of 360,000 active; AID 485364; Potency, µM (titrated, usually from 114 µM), for inactives: at the highest dose activity change, negative = inhibition, actives largely listed as inhibitors; purified TGR, DTNB reduction, TNB absorbance 405 nm; note: nearly all actives have a fitted effect of over 60% in size
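First, TGR (20 nM dispensed) and NADPH were mixed with compound. Second, a 15 min room-temperature incubation followed. Third, further NADPH and then DTNB were added to start the reaction. Finally, TNB absorbance was monitored kinetically.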
Numbers without * were called inactive; ? = inconclusive; · = no result given; [ ] = dose if it differs, or a comment. Shown are actives, neighbours in structure and some others; about 3% of the full set was active somewhere. Unless noted, calls come from the whole dose curve; as a rule, active = well fitted curve in the direction sought with a large enough effect; inconclusive = small, poorly fitted or top-dose-only effect, or another doubt; inactive = no such curve, though single readings can be large; an effect the other way counts as inactive or inconclusive. % is set by controls: 0 for no effect and ±100 for the full control effect; potency is the fitted concentration of half-maximal effect.

SMILES | LmPK inh | Tb PYK inh | RE007 growth inh | Sm TGR block
N#CC1=C(N)C(C#N)(C#N)[C@H](c2ccncc2)[C@H]2CC3(CC=C12)OCCO3 | 5% | -4% | 4% | 79µM*
Cc1ccccc1Cn1c2ccccc2c2cnn(CC(=O)NCCCc3ccccc3)c(=O)c21 | · | 2% | · | 0%
Cn1cnnc1SCC(=O)c1cc2ccccc2oc1=O | -10% | ? | -10% | 8.9µM*
O=C(NCCC(=O)N1CCN(c2ccc(F)cc2)CC1)c1ccco1 | · | 3% | -6% | 45µM*
O=C(Nc1ccc(Cl)cc1C(F)(F)F)c1cc(S(=O)(=O)NCc2ccccc2)ccc1F | · | -5% | · | 5%
O=C(COC(=O)CCS(=O)(=O)c1ccccc1)Nc1ccccc1 | · | -13% | -3% | 8.9µM*
NC(=O)N/N=C/c1ccc([N+](=O)[O-])o1 | · | 3% | 5%[18.4 µM] | ?
O=C(NCCc1ccc(F)cc1)C(=O)NCC(c1ccco1)S(=O)(=O)c1cccs1 (configuration not stated) | · | -7% | · | ?
O=C(C1=C(O)C(=O)N(c2ncccn2)C1c1ccc(Cl)c(Cl)c1)c1ccco1 (configuration not stated) | -8% | 2% | -7% | ?
COc1cc(-c2ccc3oc(-c4cccc(C)c4)c(C#CC4(O)CCCCC4)c3c2)cc(OC)c1OC | · | 0% | -8% | ·
COc1ccc(S(=O)(=O)N(CC(=O)Nc2ccc(OC)cc2OC)c2ccc(Cl)cc2)cc1 | · | -9% | · | 9%
O=c1oc2c(O)cccc2cc1-c1nc2ccccc2[nH]1 | ? | 2% | -11% | 11%
C/C=C\C=C/C(=O)Nc1cccc(C2=NOC3(C2)C[C@@H](C(N)=O)N(C(=O)c2ccc(Cl)cc2)C3)c1 (some centres not stated) | 4% | -18% | -7% | 3.2µM*
Cc1cc(C)cc(OCC(=O)N2N=C(C(F)(F)F)CC2(O)C(C)(C)C)c1 (configuration not stated) | 5% | -10% | 23% | 50µM*
CCCOc1cccc(C2C(C(=O)c3ccc(C)o3)=C(O)C(=O)N2CCN2CCOCC2)c1 (configuration not stated) | 7% | -8% | -2% | ?
O=[N+]([O-])CC(c1ccc(F)cc1)c1c[nH]c2ccccc12 (configuration not stated) | 1% | -7% | -18% | -7%
COc1ccc(N2C(=O)CC(Sc3nc(C)cc(C)c3C#N)C2=O)cc1 (configuration not stated) | 4% | -4% | -12% | ?
CNC(=O)C(C#N)(Cc1cc(C(C)=O)ccc1OC)Cc1cc(C(C)=O)ccc1OC | 2% | -3% | -10% | 40µM*
COc1ccc(-c2nc(CSCC(=O)NC3CCCc4ccccc43)c(C)o2)cc1OC (configuration not stated) | 3% | 1% | -10% | 0%
Cn1c(SCC(=O)c2cc(Cl)c(Cl)s2)nnc1-c1ccco1 | 8% | ? | -19% | 25µM*
COc1ccccc1N1CCN(/N=C/C=C\c2ccco2)CC1 | -8% | -6% | -16% | 40µM*
COC(=O)C1=C(C(=O)OC)[C@@H]2N(C)c3ccccc3[C@@]23C[C@@H](C(=O)OC)N(S(=O)(=O)c2ccc4c(c2)OCCN4C)C3=N1 | -1%[11.5 µM] | · | · | ·
CCOc1ccc(NC(=S)NC(=O)/C=C/c2ccco2)cc1 | 1% | -8% | -7% | 22µM*
O=C(/C=C/c1ccoc1)c1ccccc1O | -26% | -9% | -4% | -25%
COc1ccc(CN(C(=O)/C=C/c2ccco2)C2CCS(=O)(=O)C2)cc1OC (configuration not stated) | 0% | -11% | -6% | 3.5µM*
Cc1cccc(Cn2cc(S(=O)(=O)c3ccccc3)c(=O)c3cc(F)c(N4CCOCC4)cc32)c1 | · | -5% | · | -1%
CCN(CCO)c1nc(SC)nc2c1sc1nc(-c3ccco3)c3c(c12)CCC3 | 2% | -8% | -21% | 3.5µM*
CC(C)(C)N1C(=O)c2ccc(C(=O)NCc3ccco3)cc2C1=O | 6% | -9% | -15% | 25µM*
Cc1ccc(-c2nc3nc4ccccc4nc3n2Cc2ccco2)cc1 | -10% | -12% | 4% | 18µM*
NC(=O)c1ccccc1NC(=O)/C=C/c1c(Cl)cccc1Cl | 4% | 7% | -4% | 8%
